According to the supplement of paper PMC11732987, “Enantioselective OTUD7B fragment discovery through chemoproteomics screening and high-throughput optimisation” (Communications Chemistry, 2025):

Assays:
Test in all cases: log2 ratio of Biotin-Ahx-Ub-VS probe labelling (fragment/DMSO); higher = less target engagement (more negative = stronger competition), active = hit call of the paper (q ≤ 0.05, log2 ratio ≤ -1)
Conditions in all cases: compound concentration: 200 uM; treatment time: 3 h
[1] = biological target: USP34 (UniProt Q70CQ2)
Summary of the method: (§1)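 The table lists average log2 ratios of fragment over vehicle, from an unpaired t-test on global-median-normalised Spectronaut label-free quantities. Proteins with ≥2 unique peptides were used. Samples were HEK293T lysate (495 µg) treated in triplicate with fragment at 200 µM or vehicle for 3 h, then with Biotin-Ahx-Ub-VS (0.5 µM final) for 1 h, with labelled DUBs NeutrAvidin-enriched and run by diaPASEF LC-MS/MS.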

[2] = biological target: T1, USP36 (UniProt Q9P275)
T1 sequence (whole entry): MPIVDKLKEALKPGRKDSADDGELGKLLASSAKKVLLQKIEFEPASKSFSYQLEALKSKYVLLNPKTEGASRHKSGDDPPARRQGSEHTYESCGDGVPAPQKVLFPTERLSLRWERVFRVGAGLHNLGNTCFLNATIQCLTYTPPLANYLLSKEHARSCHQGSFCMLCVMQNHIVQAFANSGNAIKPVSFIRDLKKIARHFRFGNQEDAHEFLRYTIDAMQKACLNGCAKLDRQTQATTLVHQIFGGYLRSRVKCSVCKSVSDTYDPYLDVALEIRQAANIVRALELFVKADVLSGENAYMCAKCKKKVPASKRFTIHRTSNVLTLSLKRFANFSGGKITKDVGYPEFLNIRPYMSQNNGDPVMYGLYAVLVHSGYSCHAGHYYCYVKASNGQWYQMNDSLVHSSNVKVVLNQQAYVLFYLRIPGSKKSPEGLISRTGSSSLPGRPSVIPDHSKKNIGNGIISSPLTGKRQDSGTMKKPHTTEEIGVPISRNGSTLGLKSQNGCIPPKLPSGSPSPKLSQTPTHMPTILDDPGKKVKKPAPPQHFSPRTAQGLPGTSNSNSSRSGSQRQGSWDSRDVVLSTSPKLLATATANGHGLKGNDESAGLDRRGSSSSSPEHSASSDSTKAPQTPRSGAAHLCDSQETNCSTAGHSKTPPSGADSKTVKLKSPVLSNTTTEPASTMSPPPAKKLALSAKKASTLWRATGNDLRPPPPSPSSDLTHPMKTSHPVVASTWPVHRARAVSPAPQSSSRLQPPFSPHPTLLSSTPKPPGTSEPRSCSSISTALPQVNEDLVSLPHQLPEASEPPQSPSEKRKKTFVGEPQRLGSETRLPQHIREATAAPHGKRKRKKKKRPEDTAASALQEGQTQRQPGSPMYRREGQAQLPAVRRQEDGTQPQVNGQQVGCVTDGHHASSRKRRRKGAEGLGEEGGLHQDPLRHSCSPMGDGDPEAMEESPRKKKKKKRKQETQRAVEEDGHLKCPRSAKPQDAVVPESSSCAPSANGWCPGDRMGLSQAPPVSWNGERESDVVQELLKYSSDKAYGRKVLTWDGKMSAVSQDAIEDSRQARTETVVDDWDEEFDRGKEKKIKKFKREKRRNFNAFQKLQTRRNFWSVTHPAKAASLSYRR
Summary of the method: as §1

[3] = biological target: T2, USP38 (UniProt Q8NB14)
T2 sequence (whole entry): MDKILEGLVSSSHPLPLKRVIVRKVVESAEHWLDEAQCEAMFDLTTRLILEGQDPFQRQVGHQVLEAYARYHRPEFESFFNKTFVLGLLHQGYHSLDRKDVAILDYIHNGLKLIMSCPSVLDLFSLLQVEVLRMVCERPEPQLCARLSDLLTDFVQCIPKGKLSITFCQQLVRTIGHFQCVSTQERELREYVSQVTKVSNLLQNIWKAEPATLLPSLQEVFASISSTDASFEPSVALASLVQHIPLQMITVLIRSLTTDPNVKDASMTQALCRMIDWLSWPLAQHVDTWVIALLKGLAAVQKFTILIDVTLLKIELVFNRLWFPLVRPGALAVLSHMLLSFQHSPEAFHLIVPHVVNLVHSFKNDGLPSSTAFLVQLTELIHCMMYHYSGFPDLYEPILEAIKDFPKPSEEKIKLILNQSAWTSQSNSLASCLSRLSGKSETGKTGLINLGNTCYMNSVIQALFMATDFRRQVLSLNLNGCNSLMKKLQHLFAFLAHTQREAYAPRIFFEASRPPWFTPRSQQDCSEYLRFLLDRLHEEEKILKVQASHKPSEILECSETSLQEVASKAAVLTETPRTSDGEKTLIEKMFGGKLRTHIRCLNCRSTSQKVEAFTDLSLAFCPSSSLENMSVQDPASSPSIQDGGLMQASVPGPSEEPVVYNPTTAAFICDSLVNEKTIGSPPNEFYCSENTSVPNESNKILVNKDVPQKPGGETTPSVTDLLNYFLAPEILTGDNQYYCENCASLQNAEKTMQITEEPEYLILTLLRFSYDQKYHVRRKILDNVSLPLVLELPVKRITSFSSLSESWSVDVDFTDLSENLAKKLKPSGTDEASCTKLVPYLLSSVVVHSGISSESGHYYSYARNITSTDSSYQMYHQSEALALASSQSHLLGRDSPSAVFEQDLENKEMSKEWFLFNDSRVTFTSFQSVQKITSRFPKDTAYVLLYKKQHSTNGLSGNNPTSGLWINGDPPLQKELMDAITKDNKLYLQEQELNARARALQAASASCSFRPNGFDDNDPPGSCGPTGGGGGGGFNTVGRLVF
Summary of the method: as §1

[4] = biological target: T3, USP39 (UniProt Q53GS9)
T3 sequence (whole entry): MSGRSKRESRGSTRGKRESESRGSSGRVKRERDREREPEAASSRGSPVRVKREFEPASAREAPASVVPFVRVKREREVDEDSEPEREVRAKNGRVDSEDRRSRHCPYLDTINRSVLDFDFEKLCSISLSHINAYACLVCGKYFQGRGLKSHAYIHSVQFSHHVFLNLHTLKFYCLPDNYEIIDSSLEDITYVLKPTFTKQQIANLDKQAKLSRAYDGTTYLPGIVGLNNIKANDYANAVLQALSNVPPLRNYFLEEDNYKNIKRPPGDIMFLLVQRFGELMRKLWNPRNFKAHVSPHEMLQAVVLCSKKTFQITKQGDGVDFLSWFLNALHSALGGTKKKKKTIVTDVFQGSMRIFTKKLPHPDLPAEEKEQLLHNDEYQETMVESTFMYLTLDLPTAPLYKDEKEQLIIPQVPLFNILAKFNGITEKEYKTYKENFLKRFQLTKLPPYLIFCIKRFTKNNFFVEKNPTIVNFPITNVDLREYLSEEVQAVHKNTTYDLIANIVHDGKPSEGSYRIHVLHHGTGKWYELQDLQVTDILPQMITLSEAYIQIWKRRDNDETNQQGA
Summary of the method: as §1

[5] = biological target: T4, USP4 (UniProt Q13107)
T4 sequence (whole entry): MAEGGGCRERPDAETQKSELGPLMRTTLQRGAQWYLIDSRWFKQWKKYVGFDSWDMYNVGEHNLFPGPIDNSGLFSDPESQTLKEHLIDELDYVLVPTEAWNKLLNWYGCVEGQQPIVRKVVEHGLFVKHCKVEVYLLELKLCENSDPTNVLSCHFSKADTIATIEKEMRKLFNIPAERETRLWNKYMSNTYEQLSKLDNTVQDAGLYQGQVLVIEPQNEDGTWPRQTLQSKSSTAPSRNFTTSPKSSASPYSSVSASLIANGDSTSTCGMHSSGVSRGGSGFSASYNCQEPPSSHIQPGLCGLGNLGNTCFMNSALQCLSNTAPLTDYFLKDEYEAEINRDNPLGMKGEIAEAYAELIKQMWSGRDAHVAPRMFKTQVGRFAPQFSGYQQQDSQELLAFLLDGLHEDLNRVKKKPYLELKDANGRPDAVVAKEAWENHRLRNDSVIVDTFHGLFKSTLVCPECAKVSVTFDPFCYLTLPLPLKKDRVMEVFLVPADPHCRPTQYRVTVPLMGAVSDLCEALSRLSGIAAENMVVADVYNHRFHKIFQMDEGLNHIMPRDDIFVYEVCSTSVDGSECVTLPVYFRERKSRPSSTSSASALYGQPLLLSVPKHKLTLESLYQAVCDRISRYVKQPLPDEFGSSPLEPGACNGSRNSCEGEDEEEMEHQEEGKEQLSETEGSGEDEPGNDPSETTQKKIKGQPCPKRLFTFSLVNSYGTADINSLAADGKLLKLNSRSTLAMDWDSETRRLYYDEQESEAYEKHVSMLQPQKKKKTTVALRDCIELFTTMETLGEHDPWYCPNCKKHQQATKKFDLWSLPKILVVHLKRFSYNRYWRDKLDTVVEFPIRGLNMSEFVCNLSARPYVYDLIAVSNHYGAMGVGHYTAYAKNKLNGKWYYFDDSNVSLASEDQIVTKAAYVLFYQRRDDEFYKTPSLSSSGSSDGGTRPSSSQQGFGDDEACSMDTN
Summary of the method: as §1

Measured: log2 ratio of Biotin-Ahx-Ub-VS probe labelling

USP34, sequence (Q70CQ2 whole entry, the tested form may be a part): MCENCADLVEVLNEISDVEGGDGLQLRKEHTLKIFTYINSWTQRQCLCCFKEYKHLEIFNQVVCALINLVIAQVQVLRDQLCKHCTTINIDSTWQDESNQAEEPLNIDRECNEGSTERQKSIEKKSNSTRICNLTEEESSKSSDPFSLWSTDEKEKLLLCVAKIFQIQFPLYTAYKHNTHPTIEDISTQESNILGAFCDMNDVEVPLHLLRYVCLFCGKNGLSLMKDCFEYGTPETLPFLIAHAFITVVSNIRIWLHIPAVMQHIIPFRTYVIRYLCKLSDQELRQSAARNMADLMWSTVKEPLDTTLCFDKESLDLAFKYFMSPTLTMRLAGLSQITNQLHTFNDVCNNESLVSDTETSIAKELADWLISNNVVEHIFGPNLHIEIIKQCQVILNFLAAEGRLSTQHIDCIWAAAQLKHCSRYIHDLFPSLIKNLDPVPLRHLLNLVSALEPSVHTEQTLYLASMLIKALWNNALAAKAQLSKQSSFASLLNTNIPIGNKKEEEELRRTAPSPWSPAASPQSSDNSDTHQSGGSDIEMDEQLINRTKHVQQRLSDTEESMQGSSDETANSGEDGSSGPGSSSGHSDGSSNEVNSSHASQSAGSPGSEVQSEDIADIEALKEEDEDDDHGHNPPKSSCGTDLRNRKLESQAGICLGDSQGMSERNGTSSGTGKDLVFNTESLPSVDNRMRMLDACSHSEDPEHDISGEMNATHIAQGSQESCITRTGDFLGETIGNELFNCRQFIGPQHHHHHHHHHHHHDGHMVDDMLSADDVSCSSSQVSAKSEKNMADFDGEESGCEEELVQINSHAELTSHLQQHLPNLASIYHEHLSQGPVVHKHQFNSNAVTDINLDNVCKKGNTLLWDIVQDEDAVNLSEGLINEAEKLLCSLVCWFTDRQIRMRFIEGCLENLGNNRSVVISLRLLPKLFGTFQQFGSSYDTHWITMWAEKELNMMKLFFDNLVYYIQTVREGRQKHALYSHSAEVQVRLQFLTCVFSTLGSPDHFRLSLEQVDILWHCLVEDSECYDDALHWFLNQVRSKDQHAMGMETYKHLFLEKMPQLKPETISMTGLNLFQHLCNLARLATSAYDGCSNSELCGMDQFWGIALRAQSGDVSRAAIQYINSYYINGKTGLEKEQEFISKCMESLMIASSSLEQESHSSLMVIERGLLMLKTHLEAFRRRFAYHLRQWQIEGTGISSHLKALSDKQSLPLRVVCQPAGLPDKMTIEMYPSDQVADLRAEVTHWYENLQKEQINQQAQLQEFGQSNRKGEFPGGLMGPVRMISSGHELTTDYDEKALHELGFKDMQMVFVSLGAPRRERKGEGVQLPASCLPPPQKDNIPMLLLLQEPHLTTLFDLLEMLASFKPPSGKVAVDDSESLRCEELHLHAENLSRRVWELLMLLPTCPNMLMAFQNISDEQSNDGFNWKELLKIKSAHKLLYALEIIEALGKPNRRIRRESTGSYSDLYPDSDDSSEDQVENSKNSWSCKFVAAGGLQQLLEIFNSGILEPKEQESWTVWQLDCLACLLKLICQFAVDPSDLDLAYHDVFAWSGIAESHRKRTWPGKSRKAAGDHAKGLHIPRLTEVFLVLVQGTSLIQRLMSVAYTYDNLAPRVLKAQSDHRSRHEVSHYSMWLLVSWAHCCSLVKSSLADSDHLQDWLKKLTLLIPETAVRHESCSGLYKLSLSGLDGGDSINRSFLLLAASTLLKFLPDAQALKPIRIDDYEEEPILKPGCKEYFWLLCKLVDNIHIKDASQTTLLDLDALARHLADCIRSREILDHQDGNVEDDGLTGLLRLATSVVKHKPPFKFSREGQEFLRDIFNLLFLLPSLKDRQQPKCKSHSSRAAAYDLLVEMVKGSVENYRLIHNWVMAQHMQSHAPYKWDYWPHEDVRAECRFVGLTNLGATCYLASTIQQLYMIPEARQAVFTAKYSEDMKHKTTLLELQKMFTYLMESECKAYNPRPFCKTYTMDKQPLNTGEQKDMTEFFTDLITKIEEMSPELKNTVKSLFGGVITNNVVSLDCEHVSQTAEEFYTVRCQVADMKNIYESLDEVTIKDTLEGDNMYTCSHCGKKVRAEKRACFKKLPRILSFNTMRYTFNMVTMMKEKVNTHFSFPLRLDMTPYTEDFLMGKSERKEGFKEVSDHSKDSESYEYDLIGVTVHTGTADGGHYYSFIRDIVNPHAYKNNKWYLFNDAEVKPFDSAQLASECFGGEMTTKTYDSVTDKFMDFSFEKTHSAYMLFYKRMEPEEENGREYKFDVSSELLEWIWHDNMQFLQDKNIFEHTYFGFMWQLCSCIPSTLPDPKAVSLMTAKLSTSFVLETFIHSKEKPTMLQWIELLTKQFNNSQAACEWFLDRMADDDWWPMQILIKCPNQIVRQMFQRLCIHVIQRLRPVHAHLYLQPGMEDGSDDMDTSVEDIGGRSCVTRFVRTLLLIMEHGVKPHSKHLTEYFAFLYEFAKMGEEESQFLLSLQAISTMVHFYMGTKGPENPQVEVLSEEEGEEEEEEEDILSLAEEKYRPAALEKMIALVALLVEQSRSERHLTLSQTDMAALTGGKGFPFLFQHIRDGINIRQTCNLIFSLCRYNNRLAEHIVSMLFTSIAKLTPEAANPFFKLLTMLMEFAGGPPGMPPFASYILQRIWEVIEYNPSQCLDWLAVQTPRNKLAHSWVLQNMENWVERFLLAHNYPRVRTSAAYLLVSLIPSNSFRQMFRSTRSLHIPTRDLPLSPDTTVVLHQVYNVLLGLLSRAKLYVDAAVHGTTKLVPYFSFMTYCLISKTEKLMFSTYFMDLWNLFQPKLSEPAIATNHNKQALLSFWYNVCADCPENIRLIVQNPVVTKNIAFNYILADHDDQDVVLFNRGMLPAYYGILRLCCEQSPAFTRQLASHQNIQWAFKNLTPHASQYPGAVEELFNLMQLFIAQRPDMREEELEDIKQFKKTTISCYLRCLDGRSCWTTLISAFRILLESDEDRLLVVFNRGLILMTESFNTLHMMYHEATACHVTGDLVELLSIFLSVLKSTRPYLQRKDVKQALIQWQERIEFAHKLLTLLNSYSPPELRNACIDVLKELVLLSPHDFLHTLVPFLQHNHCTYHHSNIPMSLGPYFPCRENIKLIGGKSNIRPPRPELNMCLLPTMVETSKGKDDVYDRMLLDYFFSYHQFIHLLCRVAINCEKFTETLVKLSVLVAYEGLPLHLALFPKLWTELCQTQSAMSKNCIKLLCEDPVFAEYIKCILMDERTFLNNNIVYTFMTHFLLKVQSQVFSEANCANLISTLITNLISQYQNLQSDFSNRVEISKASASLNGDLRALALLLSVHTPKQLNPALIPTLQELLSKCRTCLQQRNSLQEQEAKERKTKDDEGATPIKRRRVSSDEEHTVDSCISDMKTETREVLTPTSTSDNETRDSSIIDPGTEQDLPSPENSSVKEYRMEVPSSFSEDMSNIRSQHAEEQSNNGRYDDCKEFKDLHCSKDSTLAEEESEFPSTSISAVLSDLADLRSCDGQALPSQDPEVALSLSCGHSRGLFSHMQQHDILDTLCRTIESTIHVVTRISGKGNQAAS

C[C@@H](NC(=O)CCl)c1cccc(C#N)c1
inactive: [1] -0.444 | [2] 0.00395 | [3] -0.0294 | [4] 0.198 | [5] 0.0193
